Test results taken from PubChem BioAssay (NCATS).
Inconclusive results are not listed. Activity calls are given as the source filed them. Calls come from the whole dose curve; as a rule, active = well fitted curve in the direction sought with a large enough effect; inconclusive = small, poorly fitted or top-dose-only effect, or another doubt; inactive = no such curve, though single readings can be large; an effect the other way counts as inactive or inconclusive.

What was measured:
NIH3T3 = test: qHTS assay to identify novel small-molecules to repurpose for Merkel cell carcinoma treatment (AID 1296009); details: MCC and control cell lines, CellTiter-Glo viability, 72 h; at 44.8 µM (top of the series) unless noted; note: nearly all actives have a fitted effect of over 60% in size
How it was run: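 Cell viability, measured as CellTiter-Glo luminescence, was normalized between DMSO and no-cell wells. The cells had been exposed to 8- or 11-point compound dilutions for 72 hr at 37 degree celsius.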

C33A = test: Primary qHTS to identify gynecologic anti-cancer compounds using libraries of approved drugs and bioactive compounds (AID 1345084); details: Gynecologic cancer cell panel viability, ATPlite luminescence, 48 h; series mostly up to 57.5 µM; note: % is set by controls: 0 for no effect and ±100 for the full control effect; nearly all actives have a fitted effect of over 55% in size
How it was run: (§1)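 In this quantitative HTS, cell killing is estimated from loss of ATP-dependent luciferase light. Cells see five compound concentrations over a 48 h exposure.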

CAOV3 = test: as above; details: Gynecologic cancer cell panel viability, ATPlite luminescence, 48 h; series mostly up to 57.5 µM
How it was run: as §1

CASKI = test: as above; details: Gynecologic cancer cell panel viability, ATPlite luminescence, 48 h; series mostly up to 57.5 µM
How it was run: as §1

Es-2 = test: as above; details: Gynecologic cancer cell panel viability, ATPlite luminescence, 48 h; series mostly up to 57.5 µM
How it was run: as §1

HeLa = test: as above; details: Gynecologic cancer cell panel viability, ATPlite luminescence, 48 h; series mostly up to 57.5 µM
How it was run: as §1

Hek293T = test: as above; details: Gynecologic cancer cell panel viability, ATPlite luminescence, 48 h, control line for the selectivity index; series mostly up to 57.5 µM
How it was run: as §1

JEG-3 = test: as above; details: Gynecologic cancer cell panel viability, ATPlite luminescence, 48 h; series mostly up to 57.5 µM
How it was run: as §1

OV90 = test: as above; details: Gynecologic cancer cell panel viability, ATPlite luminescence, 48 h; series mostly up to 57.5 µM
How it was run: as §1

PA-1 = test: as above; details: Gynecologic cancer cell panel viability, ATPlite luminescence, 48 h; series mostly up to 57.5 µM
How it was run: as §1

SKOV3 = test: as above; details: Gynecologic cancer cell panel viability, ATPlite luminescence, 48 h; series mostly up to 57.5 µM
How it was run: as §1

Tov-21-G = test: as above; details: Gynecologic cancer cell panel viability, ATPlite luminescence, 48 h; series mostly up to 57.5 µM
How it was run: as §1

Tov112D = test: as above; details: Gynecologic cancer cell panel viability, ATPlite luminescence, 48 h; series mostly up to 57.5 µM
How it was run: as §1

C[C@@H]1C[C@@H](O)[C@@]23CO[C@]2(CO)CCC[C@@H]3[C@@]12C[C@@H](c1ccoc1)OC2=O
inactive: outcome (NIH3T3) | Potency (C33A) | Potency (CAOV3) | outcome (CASKI) | Potency (Es-2) | Potency (HeLa) | Potency (Hek293T) | Potency (JEG-3) | Potency (OV90) | Potency (PA-1) | Potency (SKOV3) | Potency (Tov-21-G) | Potency (Tov112D)

OC[C@@]1(O)CO[C@H](OC[C@H]2O[C@@H](OC(CCCCc3ccc(O)cc3)CCc3ccc(O)cc3)[C@H](O)[C@@H](O)[C@@H]2O)[C@@H]1O (stereo not given in full)
inactive: outcome (NIH3T3) inactive [at 17.4 µM] | Potency (C33A) | Potency (CAOV3) | outcome (CASKI) | Potency (Es-2) | Potency (HeLa) | Potency (Hek293T) | Potency (JEG-3) | Potency (OV90) | Potency (PA-1) | Potency (SKOV3) | Potency (Tov-21-G) | Potency (Tov112D)

CC1(C)CC[C@]2(C(=O)O[C@@H]3O[C@H](CO[C@@H]4O[C@H](CO)[C@@H](O)[C@H](O)[C@H]4O)[C@@H](O)[C@H](O[C@@H]4O[C@H](CO)[C@@H](O)[C@H](O)[C@H]4O)[C@H]3O)CC[C@]3(C)C(=CCC4[C@@]5(C)CC[C@H](O[C@@H]6OC[C@@H](O)[C@H](O)[C@H]6O)[C@@](C)(C(=O)O)C5CC[C@]43C)[C@@H]2C1 (stereo not given in full)
inactive: outcome (NIH3T3) inactive [at 9.27 µM] | activity change, negative = cytotoxicity (C33A) 0.217% [at 11.6 µM] | activity change, negative = cytotoxicity (CAOV3) 15.5% [at 11.6 µM] | activity change, negative = cytotoxicity (CASKI) 9.7% [at 11.6 µM] | activity change, negative = cytotoxicity (Es-2) -1.43% [at 11.6 µM] | activity change, negative = cytotoxicity (HeLa) 13.2% [at 11.6 µM] | activity change, negative = cytotoxicity (Hek293T) 2.76% [at 11.6 µM] | activity change, negative = cytotoxicity (JEG-3) 2.05% [at 11.6 µM] | activity change, negative = cytotoxicity (OV90) 1.75% [at 11.6 µM] | activity change, negative = cytotoxicity (PA-1) 0.621% [at 11.6 µM] | activity change, negative = cytotoxicity (SKOV3) 10.7% [at 11.6 µM] | activity change, negative = cytotoxicity (Tov-21-G) 10.6% [at 11.6 µM] | activity change, negative = cytotoxicity (Tov112D) 3.57% [at 11.6 µM]

CCC(C)C(N)C(=O)NCCN1CCOCC1 (stereo not given)
inactive: outcome (NIH3T3) | Potency (C33A) | Potency (CAOV3) | outcome (CASKI) | Potency (Es-2) | Potency (HeLa) | Potency (Hek293T) | Potency (JEG-3) | Potency (OV90) | Potency (PA-1) | Potency (SKOV3) | Potency (Tov-21-G) | Potency (Tov112D)

CC(C)=CC1C[C@](C)(O)[C@@H]2[C@H]3CCC4[C@@]5(C)CC[C@H](O[C@@H]6OC[C@H](O)[C@H](O[C@@H]7O[C@H](CO[C@@H]8O[C@H](CO)[C@@H](O)[C@H](O)[C@H]8O)[C@@H](O)[C@H](O)[C@H]7O)[C@H]6O[C@@H]6O[C@@H](C)[C@H](O)[C@@H](O)[C@H]6O)C(C)(C)[C@@H]5CC[C@@]4(C)[C@@]34CO[C@@]2(C4)O1 (stereo not given in full)
inactive: outcome (NIH3T3) inactive [at 9.27 µM] | activity change, negative = cytotoxicity (C33A) 25.2% [at 11.6 µM] | activity change, negative = cytotoxicity (CAOV3) 4.48% [at 11.6 µM] | activity change, negative = cytotoxicity (CASKI) 12.3% [at 11.6 µM] | activity change, negative = cytotoxicity (Es-2) 11.4% [at 11.6 µM] | activity change, negative = cytotoxicity (HeLa) 6.98% [at 11.6 µM] | activity change, negative = cytotoxicity (Hek293T) -1.62% [at 11.6 µM] | activity change, negative = cytotoxicity (JEG-3) 8.28% [at 11.6 µM] | activity change, negative = cytotoxicity (OV90) 5% [at 11.6 µM] | activity change, negative = cytotoxicity (PA-1) 0.967% [at 11.6 µM] | activity change, negative = cytotoxicity (SKOV3) 2.44% [at 11.6 µM] | activity change, negative = cytotoxicity (Tov-21-G) 9.39% [at 11.6 µM] | activity change, negative = cytotoxicity (Tov112D) 6.5% [at 11.6 µM]

CCC(C)C(=O)OC[C@H]1O[C@H](O[C@H]2O[C@H](CO)[C@@H](O)[C@H](O)[C@H]2O)[C@H](O)[C@@H](O)[C@@H]1O (stereo not given in full)
inactive: outcome (NIH3T3) inactive [at 17.4 µM] | Potency (C33A) | Potency (CAOV3) | outcome (CASKI) | Potency (Es-2) | Potency (HeLa) | Potency (Hek293T) | Potency (JEG-3) | Potency (OV90) | Potency (PA-1) | Potency (SKOV3) | Potency (Tov-21-G) | Potency (Tov112D)

O=C(O)[C@H](Cc1ccccc1)Oc1ccc(-c2ccccc2)cc1
inactive: outcome (NIH3T3) | Potency (C33A) | Potency (CAOV3) | outcome (CASKI) | Potency (Es-2) | Potency (HeLa) | Potency (Hek293T) | Potency (JEG-3) | Potency (OV90) | Potency (PA-1) | Potency (SKOV3) | Potency (Tov-21-G) | Potency (Tov112D)

CC(O)/C=C/C1(O)C(C)C(O)C(O[C@@H]2O[C@H](CO)[C@@H](O)[C@H](O)[C@H]2O)CC1(C)C (stereo not given in full)
inactive: outcome (NIH3T3) inactive [at 17.4 µM] | Potency (C33A) | Potency (CAOV3) | outcome (CASKI) | Potency (Es-2) | Potency (HeLa) | Potency (Hek293T) | Potency (JEG-3) | Potency (OV90) | Potency (PA-1) | Potency (SKOV3) | Potency (Tov-21-G) | Potency (Tov112D)

C=C1C[C@H](O)[C@@H](O)[C@@]2(C)C1[C@@H](O)[C@H]1OC(=O)C3[C@@H](C)[C@@H](O)[C@H](O)C2[C@]31C (stereo not given in full)
inactive: outcome (NIH3T3) | Potency (C33A) | Potency (CAOV3) | outcome (CASKI) | Potency (Es-2) | Potency (HeLa) | Potency (Hek293T) | Potency (JEG-3) | Potency (OV90) | Potency (PA-1) | Potency (SKOV3) | Potency (Tov-21-G) | Potency (Tov112D)

C[C@@H]1O[C@@H](O[C@H]2[C@H](OC(=O)[C@]34CCC(C)(C)C[C@H]3C3=CCC5[C@@]6(C)C[C@@H](O)[C@@H](O)[C@@](C)(CO)C6[C@H](O)C[C@@]5(C)[C@]3(C)CC4)OC[C@H](O)[C@@H]2O)[C@H](O)[C@H](O)[C@H]1O[C@@H]1OC[C@@H](O)[C@H](O[C@H]2O[C@H](C)[C@@H](O)[C@H](O)[C@@H]2O)[C@H]1O (stereo not given in full)
inactive: outcome (NIH3T3) inactive [at 9.27 µM] | activity change, negative = cytotoxicity (C33A) -5.04% [at 11.6 µM] | activity change, negative = cytotoxicity (CAOV3) 7.19% [at 11.6 µM] | activity change, negative = cytotoxicity (CASKI) 15.8% [at 11.6 µM] | activity change, negative = cytotoxicity (Es-2) 6.09% [at 11.6 µM] | activity change, negative = cytotoxicity (HeLa) 13.1% [at 11.6 µM] | activity change, negative = cytotoxicity (Hek293T) -1.53% [at 11.6 µM] | activity change, negative = cytotoxicity (JEG-3) 3.24% [at 11.6 µM] | activity change, negative = cytotoxicity (OV90) 9.69% [at 11.6 µM] | activity change, negative = cytotoxicity (PA-1) 12.4% [at 11.6 µM] | activity change, negative = cytotoxicity (SKOV3) -1.53% [at 11.6 µM] | activity change, negative = cytotoxicity (Tov-21-G) 0.722% [at 11.6 µM] | activity change, negative = cytotoxicity (Tov112D) 3.92% [at 11.6 µM]
